Results as given in PubChem BioAssay (Tox21).
“And” between values parts separate entries of the source, which are not always exact repeats. Equal entries are not always repeated. Results filed as inconclusive are left out. A call without a number means that no potency is given here. The source made the active and inactive calls. Calls come from the whole dose curve; as a rule, active = well fitted cell-killing curve with a large enough effect in the repeat runs; inconclusive = weak or mixed curves, or effect the other way; inactive = flat fitted curve, though single readings scatter.

Test: qHTS RealTime-Glo MT Cell Viability Assay in HEK293 cells - 8 hour (AID 1224887); note: nearly all actives have a fitted effect of over 50% in size; for activity change, negative = cytotoxicity: top concentration of the series differs between compounds
Conditions: RealTime-Glo luminescence; series mostly up to 76.8 µM; activity change, negative = cytotoxicity: at the top concentration
From the text: U.S. Tox21 Program National Center for Advancing Translational Sciences [NCATS] NIH Chemical Genomics Center [NCGC] U.S. Environmental Protection Agency [EPA] National Institutes of Environmental Health Sciences [NIEHS] National Toxicology Program [NTP] U.S. Food and Drug Administration [FDA] Tox21 Assay Overview: Measure of cell viability is critical in the cell-base assay. Analysis of cell viability is necessary for the characterization of cell responses to cytotoxic drugs and environmental stress. A RealTime-Glo MT Cell Viability Assay to monitor cell viability in real time of continues cell culture during 40 hours of compound treatment was used to screen Tox21 10K library compounds in Hek293 cells. The RealTime-Glo MT Cell Viability Assay is a nonlytic, homogeneous, bioluminescent method to measure cell viability in real time using a simple, plate-based method. The assay involves adding NanoLuc luciferase and a cell-permeant prosubstrate to cells in culture. Viable cells reduce the proprietary prosubstrate to generate a substrate for NanoLuc luciferase. This substrate diffuses from cells into the surrounding culture medium, where it is rapidly used by the NanoLuc Enzyme to produce a luminescent signal. The signal correlates with the number of viable cells, making the assay well suited for cytotoxicity studies.
Tox21 Assay Protocol Summary: The mixture of Hek293 cell suspension and reagents were dispensed at 600cells/6 ul/well in 1536-well tissue culture treated black solid bottom plates using a Multidrop dispenser. After the assay plates were incubated at a 37 C/5% CO2 incubator for 5 hours, 23 nL of compounds dissolved in DMSO, positive and negative controls was transferred to the assay plate by a pintool work station. The plates were incubated at 37 C for 40 hours. The luminescence intensity were measured at 0h, 8h, 16h, 24h, 32h and 40h time points using ViewLux plate reader during compound treatment.
Potency is the fitted concentration of half-maximal effect.

SMILES	Potency	activity change, negative = cytotoxicity
C=CC(C)(C)C	inactive	–
OC[C@H]1O[C@@H](Oc2ccc(O)cc2)[C@H](O)[C@@H](O)[C@@H]1O	inactive	–
CN=C(NC#N)NCCSCc1nc[nH]c1C	inactive	–
Nc1cccc(C(F)(F)F)c1	inactive	–
NC(N)=S	inactive	–
CCN(CC)CCNC(=O)c1ccc(N)cc1	inactive	–
Cc1ccncc1	inactive	–
CC(=O)OC[C@H]1O[C@@](COC(C)=O)(O[C@H]2O[C@H](COC(C)=O)[C@@H](OC(C)=O)[C@H](OC(C)=O)[C@H]2OC(C)=O)[C@@H](OC(C)=O)[C@@H]1OC(C)=O	inactive	–
OB(O)O	inactive	–
CC(C)c1ccc(C(C)C)cc1	inactive	–
CCCCC(=O)O	inactive	–
CCCCCCCC(=O)O	inactive	–
CC(C)(C)NC[C@H](O)COc1nsnc1N1CCOCC1	inactive	–
CS(=O)(=O)c1ccc(Cl)cc1	inactive	–
C[n+]1ccn(CCO)c1	inactive	–
CC(=O)OCc1ccc2c(c1)OCO2	inactive	–
O=c1n(CCCN2CCN(c3cccc(Cl)c3)CC2)nc2ccccn12	11 µM (active) and 10.7 µM (active)	–
CC(C)=CCC/C(C)=C/C=O	inactive	–
CCOC(=O)CC(=O)OCC	inactive	–
CC(O)CNCC(C)O (stereo not given)	inactive	–

SMILES	Potency	activity change, negative = cytotoxicity
COc1ccc(N)c(OC)c1	inactive	–
CC1(C)[C@@H](O[C@H]2O[C@H](C(=O)O)[C@@H](O)[C@H](O)[C@H]2O[C@@H]2O[C@H](C(=O)O)[C@@H](O)[C@H](O)[C@H]2O)CC[C@]2(C)[C@H]3C(=O)C=C4[C@@H]5C[C@@](C)(C(=O)O)CC[C@]5(C)CC[C@@]4(C)[C@]3(C)CC[C@@H]12	inactive	–
Cc1ccccc1C=O	inactive	–
C1CCCNCC1	inactive	–
O=C(O)C1=NN(c2ccc(S(=O)(=O)O)cc2)C(=O)C1	inactive	–
O=Cc1ccc(CO)o1	inactive	–
COc1c2ccoc2cc2oc(=O)ccc12	–	-27.3% (inactive)
O=C(Cl)c1ccc(C(=O)Cl)cc1	inactive	–
OCC(CO)(CO)CO	inactive	–
CC(=O)C(C)C	inactive	–
O=C(O)Cc1c[nH]c2ccccc12	inactive	–
COc1ccccc1[N+](=O)[O-]	inactive	–
N[C@@H](Cc1cc(I)c(Oc2ccc(O)c(I)c2)c(I)c1)C(=O)O	inactive	–
OCCOCCOCCOCCOCCO	inactive	–
CCCCCNCCCCC	inactive	–
CO[Si](CCCNCCN)(OC)OC	inactive	–
CCCCCCCCC(=O)O	inactive	–
CCCCC(CC)COC(=O)c1ccc(C(=O)OCC(CC)CCCC)cc1 (stereo not given)	inactive	–
Clc1cccc(Cl)c1NC1=NCCN1	inactive	–
Brc1ccc(Oc2ccc(Br)cc2)cc1	inactive	–
